FXIIa mix inh: inhibitors of human coagulation factor XIIa, pooled mixtures. purified FXIIa, fluorogenic substrate. inhibition, % at 5 µM. actives 0.2% (n = 62,000). AID 684;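 note: 0% = enzyme without compound and 100% = no enzyme blank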
CatG inh: cathepsin G (human) inhibition | P08311 | purified enzyme, AMC-tetrapeptide fluorescence, pooled mixtures | inhibition, % at 5 µM (by protocol) | actives 0.2% (n = 62,000) | AID 581;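 active = inhibition above 20% in each of the two mixture wells holding the compound; inactive = inhibition of 20% or less in either well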;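 note: 0% = enzyme control without mixture and 100% = blank lacking enzyme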
Target sequence (P08311 21-244 limits assumed): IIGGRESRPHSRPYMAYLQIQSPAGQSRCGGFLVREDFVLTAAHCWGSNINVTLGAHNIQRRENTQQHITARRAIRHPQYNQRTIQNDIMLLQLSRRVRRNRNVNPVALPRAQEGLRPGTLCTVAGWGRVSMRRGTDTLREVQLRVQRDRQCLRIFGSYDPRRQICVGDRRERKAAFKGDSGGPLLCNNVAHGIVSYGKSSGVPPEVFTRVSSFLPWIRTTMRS
FXIa inh mix: blocks human factor XIa in pooled compound mixtures; P03951; purified FXIa, fluorogenic substrate; inhibition, % at 5 µM; actives 0.19% (n = 62,000); AID 680;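 note: each value is inhibition by a whole ten-compound pool holding the compound; 0% = enzyme with no mixture and 100% = wells lacking enzyme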
HePTP inh: human HePTP phosphatase inhibition. P35236. recombinant HePTP phosphatase activity, OD absorbance. inhibition, % at 20 µM. actives 0.64% (n = 110,000). AID 521; in the data active = inhibition above about 50%;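 note: plate controls were vehicle for no effect and reference inhibitor for full effect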
C1s block: human complement C1s inhibition; P09871; purified C1s, fluorogenic AMC substrate, pooled mixtures; mean inhibition % of two 10-compound mixtures (stronger effect = higher value), % at 5 µM (by protocol); actives 0.16% (n = 62,000);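 active = inhibition above 20% in each of the two 10-compound mixture wells holding the compound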;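 note: 0% = enzyme wells lacking compound mixture and 100% = no-enzyme blank wells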
PLAP act: human PLAP activation. purified PLAP enzyme, luminescent substrate read-out; stronger effect = higher value. activation fold at 20 µM. actives 1.2% (n = 96,000). AID 696; in the data active = activation fold above about 2
* = called active by the depositor; · = no result shown. In the library only some 1.4% were active in any assay of this set; here they are far more common. Cut-off read from the data, not from the text of the source, unless noted: active = inhibition above about 20% (passing the limit was not always enough); inactive = the rest.

SMILES	FXIIa mix inh	CatG inh	FXIa inh mix	HePTP inh	C1s block	PLAP act
COc1ccc(Cl)cc1N/C(N)=N/c1nc(CSc2ccc(C)cc2)cc(=O)[nH]1	·	·	·	·	·	2.6*
COc1ccc2nc(SCc3nc(N)nc(Nc4ccccc4)n3)[nH]c2c1	-16	3	1	8	1	2.5*
Nc1ncnc2nc(SCCc3ccccc3)[nH]c12	32	-10	7	-5	-7	2*
C=CCN1C(=O)/C(=C\c2ccc(-c3ccc(C(=O)O)cc3)o2)C(=O)NC1=S	·	·	·	102*	·	·
C[C@H](N)c1nnc(SCC(=O)c2ccc(Cl)cc2)o1	·	·	·	·	·	2.9*
CCCCOc1cc2oc(=O)cc(C)c2cc1CC	·	·	·	0	·	·
CC1(C)C(=O)N(Cc2ccc([N+](=O)[O-])cc2)c2ccccc2N1C(=O)c1ccc(F)cc1	·	·	·	-5	·	·
O=C(O)c1cccc(NS(=O)(=O)c2ccc(Cl)c(C(=O)O)c2)c1	22*	24	17	6	15	0.9
N#C/C(=C(/O)CSc1nnc(Cc2cccs2)n1C1CCCCC1)c1nc2ccccc2[nH]1	-22	1	0	-2	0	2.7*
Cc1ccc(C2CC(=O)Nc3c2cc(Br)c2ccccc32)cc1[N+](=O)[O-] (centres undefined)	·	·	·	-1	·	·
N#CC1=C(N)Oc2n[nH]c(-c3ccc(F)cc3)c2C1c1cccnc1 (centres undefined)	-1	8	7	5	9	2*
C/C(=N\N1CCN(Cc2ccccc2Cl)CC1)c1ccccc1O	·	·	·	5	·	·
CC(c1ccccc1)N1CCn2c(nc3cc(NC(=O)NC4CCCCC4)ccc32)C1 (centres undefined)	·	·	·	·	·	2.9*
CC(=O)Nc1ccc(Nc2nc(-c3ccc(Cl)c(Cl)c3)cs2)cc1	·	·	·	-6	·	·
CC(C)n1c(C(O)c2ccc3c(c2)OCO3)nc2ccccc21 (centres undefined)	-2	-3	2	-4	0	2.4*
CC1=NN(c2cccc(C(=O)O)c2)C(=O)/C1=C\c1cccs1	·	·	·	22	·	·
Cn1c(=O)c2[nH]c(CNCc3ccccc3Cl)nc2n(C)c1=O	·	·	·	·	·	2.9*
CCOc1ccc(S(=O)(=O)N2CCCC2)cc1	·	·	·	·	·	1.2
COc1ccc(/C=C2/SC(=O)N(CNc3cc(F)ccc3C)C2=O)cc1OC	·	·	·	2	·	·
CC(C)c1nnc(SCC(=O)NCc2ccco2)n1C	3	5	-3	10	-8	0.9
Cc1ccccc1C(=O)Nc1sc2c(c1C(=O)N1CCOCC1)CCCCC2	·	·	·	-13	·	·
O=C(O)c1cc(S(=O)(=O)O)ccc1O	1	-4	2	-4	2	1.1
O=C(c1noc2c1CCc1ccccc1-2)N1CCc2ccccc2C1	-13	30*	4	-5	1	1.2
O=[N+]([O-])c1ccc(Oc2ccc(S(=O)(=O)N3CCN(c4ccccc4)CC3)cc2)cc1	·	·	·	8	·	·
Nc1nc(-c2ccc(-n3nncc3-c3ccccc3)cc2)cs1	·	·	·	3	·	·
SMILES	FXIIa mix inh	CatG inh	FXIa inh mix	HePTP inh	C1s block	PLAP act
Cc1noc(C)c1S(=O)(=O)N(CC(=O)Nc1ccc2c(c1)OCO2)c1ccc(C(C)C)cc1	8	-12	2	-6	-24	0.8
O=C1CC(N2CCN(c3ccc(Cl)c(Cl)c3)CC2)C(=O)N1 (centres undefined)	53*	6	6	14	7	1.1
CC(C)(C)c1ccc(S(=O)(=O)NNc2ccccc2)cc1	·	·	·	101*	·	·
O=C1OC(c2ccc(Cl)cc2)=C/C1=C\c1ccc([N+](=O)[O-])cc1	·	·	·	-1	·	·
Cc1cccc(N2C(=O)NC(=O)/C(=C/c3ccc(Br)o3)C2=O)c1	·	·	·	75*	·	·
Cc1ccc2nc(SCC(=O)N(CC(C)C)c3c(N)n(CC(C)C)c(=O)[nH]c3=O)[nH]c2c1	·	·	·	·	·	2.3*
O=C1NC(=S)N(c2cccc(Br)c2)C(=O)/C1=C/c1ccc(-c2ccc(C(=O)O)cc2)o1	·	·	·	69*	·	·
O=C(COc1ccc(I)cc1)Nc1ccc2c(c1)oc1ccccc12	·	·	·	102*	·	·
CCOC(=O)C(CSCC(=O)c1ccc(Cl)cc1Cl)NC(=O)OC(C)(C)C (centres undefined)	·	·	·	·	·	2*
CCOC(=O)c1ccc(NC(=O)COc2ccc(Br)cc2)cc1	·	·	·	8	·	·
COCCN=C1Sc2nc3ccc(C)cc3cc2CN1Cc1ccco1	·	·	·	·	·	2*
O=C1NC(=S)S/C1=C/c1cc(I)c(O)c(I)c1	·	·	·	101*	·	·
CCOc1ccc2nc(NC(=O)c3cnc(C)cn3)sc2c1	·	·	·	·	·	2.6*
CCN(CC)/C(=N/OCc1ccc(Cl)cc1Cl)c1nonc1N	·	·	·	-3	·	·
COC(=O)c1c(C)oc2ccc(OC(=O)c3ccc(Cl)cc3)cc12	·	·	·	8	·	·
COc1ccc(C(CC(=O)c2ccc(Br)cc2)Nc2ccc([N+](=O)[O-])cc2)cc1 (centres undefined)	·	·	·	-11	·	·
COc1ccc(C)cc1NC(=O)CCC1CCCC1	·	·	·	104*	·	·
CCN1CCN(C(=O)c2cc([N+](=O)[O-])cc([N+](=O)[O-])c2)CC1	·	·	·	-18	·	·
COc1ccc(S(=O)(=O)N(CC(=O)N2CCOCC2)Cc2ccccc2)cc1C	·	·	·	·	·	2*
COc1ccc(/C=C(/C#N)C(=O)Nc2cccc(Br)c2)c(C)c1	·	·	·	-2	·	·
C=C(C)COc1ccc(-c2[nH]ncc2-c2ccccc2OC)c(O)c1	-11	-2	-1	3	8	2.5*
O=C1C2C(c3ccc(Cl)cc3)OC3(C(=O)c4ccccc4C3=O)C2C(=O)N1c1cccc(F)c1 (centres undefined)	·	·	·	9	·	·
CC1=CC(C)(C)N2C(=O)C3(N=C(N)NC(Nc4ccccc4)=N3)c3cc(C)cc1c32 (centres undefined)	2	8	0	12	1	2.1*

Source: PubChem BioAssay (several laboratories)
